Structures can show the parent of a compound that is named as a salt.

In the assay the test system is thyroid hormone receptor (endogenous TRα and TRβ). On the set-up: species or system GH3-TRE-Luc (rat pituitary); GH3-TRE-Luc luciferase reporter, antagonist mode against 1 nM T3, loss of signal, qHTS. The following applies: read-out: Average AC50 (uM) GH3-TRE-Antag, antagonist mode, 1 nM T3, no GH3 cytotoxicity hit.
As for `c1cnc2cc3c(cc2n1)[C@@H]1CNC[C@H]3C1` [Varenicline dihydrochloride], the AC50 amounted to 63.5 µM.
Next, `OCCN1CCNCC1` [1-Piperazineethanol]: 74.1 µM; `Oc1ccccc1Cc1ccccc1O` [2,2'-Bisphenol F]: more than 90 µM; `Nc1ccc2c3c(cccc13)-c1ccccc1-2` [3-Aminofluoranthene]: 40.9 µM.
Next, `CC(C)OC(=S)S` [Proxan-sodium]: more than 90 µM; `[H]/N=C(\N/C(=N/[H])Nc1ccc(Cl)cc1)NC(C)C` [Proguanil hydrochloride]: 2.32 µM.
Turning to `CCC(=O)/C=C/c1ccc(OC)cc1` [1-(4-Methoxyphenyl)-1-pentene-3-one], the AC50 stood at 79.8 µM.
`C=CC(=O)OCCOc1ccccc1` [2-Phenoxyethyl acrylate]: the half-maximal activity concentration (AC50) was found to be 47.8 µM.

The term AC50 denotes the midpoint of the concentration-response curve, whichever way the signal moves.

Source of the values: publication PMC6792352, “Limited Chemical Structural Diversity Found to Modulate Thyroid Hormone Receptor in the Tox21 Chemical Library” (Environmental Health Perspectives, 2019).
